From PubChem BioAssay (NCI)
About 83,000 compounds went through this panel and 20% of them were active in at least one assay; those are over-represented in the sample as a whole.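 Method: cells in 96-well plates; compound added at one concentration; 48 h incubation; percent growth measured; values under 10 scored active.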 Calls of active or inactive are those of the source.

Test system: SF-539 CNS
Assay: NCI-60 one-dose screen, 48 h (100 = growth as untreated, 0 = no growth, -100 = all killed)
Settings: 10 µM unless noted

SMILES	growth
CC(=O)NNC(=O)c1sc(NC(C)=O)nc1C	97.8% (inactive)
Nc1ccc(S(=O)(=O)c2ccc(NO)cc2)cc1	76.8% (inactive)
Cc1c(Cc2ccccc2)c(=O)oc2c(C)c(OCC(=O)n3nc(C#N)cc3N)ccc12	99.3% (inactive)
NC(=O)CC(NC(=O)COc1ccc(Cl)cc1Cl)C(=O)O (stereo not given)	111% (inactive)
CCCCCCCCC1OC1CCCCCCCC(=O)O (stereo not given)	93.5% (inactive)
CC(=O)/C(=C/c1ccc(-c2ccccc2)cc1)C(=O)c1ccccc1	85.1% (inactive)
COc1ccc(-c2nc(Nc3nc4ccccc4[nH]3)nc(N)c2C#N)cc1	97.2% (inactive)
CCC(CCCN1C(=O)c2ccccc2C1=O)Nc1cc(OC)cc2cccnc12 (stereo not given)	93.4% (inactive)
CC(=O)OC1/C=C\CC/C=C\C1 (stereo not given)	93.1% (inactive)
CCc1ccc(C(=Nc2ccc(N(C)C(=O)CN3CCN(C)CC3)cc2)c2c(O)[nH]c3ccc(C(=O)OC)cc23)cc1	-98.5% (active)
c1ccc2[nH]c(-c3ccc(OCCCCCOc4ccc(-c5nc6ccccc6[nH]5)cc4)cc3)nc2c1	-12.8% (active)
Oc1ccc(CN(Cc2ccc(C(F)(F)F)cc2)Cc2ccc(O)c3ncccc23)c2cccnc12	15.2% (inactive)
COc1ccc2nc3cc(Cl)ccc3c(NCCCNC(C)=O)c2c1	20.1% (inactive)
O=C(N/N=C\c1ccc(Cl)cc1)C(=O)N/N=C\c1ccc(Cl)cc1	99.5% (inactive)
Cc1nc2c(nnn2-c2ccccc2)c2nc(-c3ccccc3)oc(=O)c12	97.7% (inactive)
COC(=O)c1ccc2[nH]c(O)c(C(=Nc3ccc(N(C)C(=O)CN4CCN(C)CC4)cc3)c3ccc(N)cc3)c2c1	50.8% (inactive)
Cc1nc(N)sc1C(=O)NCCO	105% (inactive)
CC(=O)Nc1nc(C)c(C(=O)N/N=C/N2CCOCC2)s1	105% (inactive)
O=C(O)CC1Cc2ccccc2C1C(=O)O (stereo not given)	99.1% (inactive)
Cc1ccc2c(c1)C(=O)CCS2	87.3% (inactive)

SMILES	growth
CCC(C)(C)c1ccc(OCCCCCCN2CCNCC2)cc1	61.4% (inactive)
c1ccc(Nc2ccccn2)cc1	99.5% (inactive)
Brc1ccc(-c2nc3ccccc3s2)cc1	93.2% (inactive)
O=C1/C(=N\c2cc(=O)[nH]n2S(=O)(=O)c2ccccc2)Nc2ccccc21	94.8% (inactive)
CCCC(C)c1cc(Cc2cc(Cl)cc(Cl)c2O)c(O)c(Cc2cc(Cl)cc(Cl)c2O)c1 (stereo not given)	-3.24% (active)
c1ccc(Nc2ncc3c(n2)-c2cccn2CC3)cc1	87.1% (inactive)
CC1=C(C)C(=O)C(C(C)C2=C(C)C(=O)C(C)=C(C)C2=O)=C(C)C1=O	81.2% (inactive)
C=CCSc1nnc(COc2ccc3c(C)c(Cc4ccccc4)c(=O)oc3c2C)o1	101% (inactive)
CCOc1nc(-c2ccccc2)cc2c(O)c(C(=O)N/N=C/c3ccccc3O)[nH]c(=O)c12	117% (inactive)
CC(=O)Nc1nc(C)c(C(=O)NNC(=O)Nc2ccccc2)s1	99.4% (inactive)
c1cc[c]([Bi]([c]2ccccc2)[c]2ccccc2)cc1	105% (inactive)
COc1cc(NC(=O)CSc2nc3ccc(Cl)cc3c(=O)n2-c2ccc(F)cc2)cc(OC)c1OC	98.4% (inactive)
CC(=O)Nc1nc(C)c(C(=O)NN)s1	91.3% (inactive)
COC(=O)C(C)[C@H]1CC[C@@H]2[C@]1(C)CC=C1[C@]23C=C[C@]2(C[C@@H](OC(C)=O)CC[C@]12C)C(C(=O)OC)C3C(=O)OC (stereo not given in full)	99.3% (inactive)
Cc1nc2c(nnn2-c2ccccc2)c2nc(-c3ccc(Cl)cc3)oc(=O)c12	96.8% (inactive)
CCCCCCCCC/C(=N\NC(=O)c1ccncc1)c1ccc(O)c(O)c1O	7.62% (active)
CNCCCNCCCCNCCCN1C(=O)c2ccc3c4c(ccc(c24)C1=O)C(=O)N(CCCNCc1ccccc1OC)C3=O	21.7% (inactive)
Cc1nc(NC(=S)Nc2ccc(F)cc2)sc1C(=O)NNC(=S)Nc1ccc(F)cc1	93.8% (inactive)
CCOc1ccc(/C=N/NC(=O)c2cccc3ccccc23)cc1OCC	105% (inactive)
O=C(/C=C/c1ccc(Br)cc1)c1ccccc1	100% (inactive)

Test system: UACC-257 melanoma
Assay: as above
Settings: 10 µM unless noted

SMILES	growth
CC(=O)NNC(=O)c1sc(NC(C)=O)nc1C	105% (inactive)
Nc1ccc(S(=O)(=O)c2ccc(NO)cc2)cc1	106% (inactive)
Cc1c(Cc2ccccc2)c(=O)oc2c(C)c(OCC(=O)n3nc(C#N)cc3N)ccc12	105% (inactive)
NC(=O)CC(NC(=O)COc1ccc(Cl)cc1Cl)C(=O)O (stereo not given)	107% (inactive)
CCCCCCCCC1OC1CCCCCCCC(=O)O (stereo not given)	95.3% (inactive)
CC(=O)/C(=C/c1ccc(-c2ccccc2)cc1)C(=O)c1ccccc1	80.2% (inactive)
COc1ccc(-c2nc(Nc3nc4ccccc4[nH]3)nc(N)c2C#N)cc1	108% (inactive)
CCC(CCCN1C(=O)c2ccccc2C1=O)Nc1cc(OC)cc2cccnc12 (stereo not given)	100% (inactive)
CC(=O)OC1/C=C\CC/C=C\C1 (stereo not given)	108% (inactive)
CCc1ccc(C(=Nc2ccc(N(C)C(=O)CN3CCN(C)CC3)cc2)c2c(O)[nH]c3ccc(C(=O)OC)cc23)cc1	-67.4% (active)
c1ccc2[nH]c(-c3ccc(OCCCCCOc4ccc(-c5nc6ccccc6[nH]5)cc4)cc3)nc2c1	71.4% (inactive)
Oc1ccc(CN(Cc2ccc(C(F)(F)F)cc2)Cc2ccc(O)c3ncccc23)c2cccnc12	-27.7% (active)
COc1ccc2nc3cc(Cl)ccc3c(NCCCNC(C)=O)c2c1	43.1% (inactive)
O=C(N/N=C\c1ccc(Cl)cc1)C(=O)N/N=C\c1ccc(Cl)cc1	108% (inactive)
Cc1nc2c(nnn2-c2ccccc2)c2nc(-c3ccccc3)oc(=O)c12	123% (inactive)
COC(=O)c1ccc2[nH]c(O)c(C(=Nc3ccc(N(C)C(=O)CN4CCN(C)CC4)cc3)c3ccc(N)cc3)c2c1	125% (inactive)
Cc1nc(N)sc1C(=O)NCCO	110% (inactive)
CC(=O)Nc1nc(C)c(C(=O)N/N=C/N2CCOCC2)s1	118% (inactive)
O=C(O)CC1Cc2ccccc2C1C(=O)O (stereo not given)	107% (inactive)
Cc1ccc2c(c1)C(=O)CCS2	102% (inactive)

SMILES	growth
CCC(C)(C)c1ccc(OCCCCCCN2CCNCC2)cc1	75.9% (inactive)
c1ccc(Nc2ccccn2)cc1	104% (inactive)
Brc1ccc(-c2nc3ccccc3s2)cc1	117% (inactive)
O=C1/C(=N\c2cc(=O)[nH]n2S(=O)(=O)c2ccccc2)Nc2ccccc21	123% (inactive)
CCCC(C)c1cc(Cc2cc(Cl)cc(Cl)c2O)c(O)c(Cc2cc(Cl)cc(Cl)c2O)c1 (stereo not given)	-3.64% (active)
c1ccc(Nc2ncc3c(n2)-c2cccn2CC3)cc1	124% (inactive)
CC1=C(C)C(=O)C(C(C)C2=C(C)C(=O)C(C)=C(C)C2=O)=C(C)C1=O	92.7% (inactive)
C=CCSc1nnc(COc2ccc3c(C)c(Cc4ccccc4)c(=O)oc3c2C)o1	102% (inactive)
CCOc1nc(-c2ccccc2)cc2c(O)c(C(=O)N/N=C/c3ccccc3O)[nH]c(=O)c12	88.6% (inactive)
CC(=O)Nc1nc(C)c(C(=O)NNC(=O)Nc2ccccc2)s1	116% (inactive)
c1cc[c]([Bi]([c]2ccccc2)[c]2ccccc2)cc1	106% (inactive)
COc1cc(NC(=O)CSc2nc3ccc(Cl)cc3c(=O)n2-c2ccc(F)cc2)cc(OC)c1OC	97.4% (inactive)
CC(=O)Nc1nc(C)c(C(=O)NN)s1	108% (inactive)
COC(=O)C(C)[C@H]1CC[C@@H]2[C@]1(C)CC=C1[C@]23C=C[C@]2(C[C@@H](OC(C)=O)CC[C@]12C)C(C(=O)OC)C3C(=O)OC (stereo not given in full)	97.5% (inactive)
Cc1nc2c(nnn2-c2ccccc2)c2nc(-c3ccc(Cl)cc3)oc(=O)c12	117% (inactive)
CCCCCCCCC/C(=N\NC(=O)c1ccncc1)c1ccc(O)c(O)c1O	8.98% (active)
CNCCCNCCCCNCCCN1C(=O)c2ccc3c4c(ccc(c24)C1=O)C(=O)N(CCCNCc1ccccc1OC)C3=O	29.2% (inactive)
Cc1nc(NC(=S)Nc2ccc(F)cc2)sc1C(=O)NNC(=S)Nc1ccc(F)cc1	82.1% (inactive)
CCOc1ccc(/C=N/NC(=O)c2cccc3ccccc23)cc1OCC	109% (inactive)
O=C(/C=C/c1ccc(Br)cc1)c1ccccc1	84.3% (inactive)
